These results are taken from PubChem BioAssay.

Unmarked numbers belong to inactive results. For some of these results: Results with a measured potency or affinity are listed apart. Calls of active or inactive are those of the source. Unless noted, how the calls were made is not given here.

The nature of assay [1]: antimalarial activity against Dd2 strain (AID 2302;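 active means growth inhibition above 50% at the single 2 µM test dose, taken to imply half-maximal potency below 2 µM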;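 further: 0% = DMSO untreated growth and 100% = chloroquine plus artemisinin killed control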). The settings on record: P. falciparum Dd2 in RBCs, LDH growth readout, 72 h; at 2 µM; hits give high values.
A short description of assay [2]: HepG2 cytotoxicity, primary screen, cytotoxicity control for P. falciparum antimalarial project, cell-based, ATP luminescence (AID 2303;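 active means inhibition above 50%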;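 further: 0% = DMSO wells and 100% = digitonin-killed cells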). As to conditions: HepG2 viability, 24-48 h, at 10 µM, hits give high values.
The target of assay [3] is L-lactate dehydrogenase (Plasmodium falciparum (isolate CDC / Honduras)) (UniProt Q27743). Briefly: PfLDH activity inhibition – cell lysate, 3D7 strain, counter-screen for P. falciparum growth inhibition project (AID 2304).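 Further: 0% = vehicle and 100% = reference inhibitor.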 As to conditions: P. falciparum 3D7 crude extract, LDH APAD/NBT absorbance; at 2 µM; hits give high values.
L-lactate dehydrogenase (Plasmodium falciparum (isolate CDC / Honduras)), sequence (Q27743 whole entry, looked up): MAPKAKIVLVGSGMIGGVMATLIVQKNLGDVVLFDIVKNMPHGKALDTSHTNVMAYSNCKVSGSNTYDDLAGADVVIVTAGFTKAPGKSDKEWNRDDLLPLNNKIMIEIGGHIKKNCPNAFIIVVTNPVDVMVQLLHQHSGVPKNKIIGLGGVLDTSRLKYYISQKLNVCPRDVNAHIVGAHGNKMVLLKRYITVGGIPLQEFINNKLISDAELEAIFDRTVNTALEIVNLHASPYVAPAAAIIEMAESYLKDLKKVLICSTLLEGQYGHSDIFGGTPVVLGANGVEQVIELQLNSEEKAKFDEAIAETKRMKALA
Assay [4] in a line: inhibition of 3D7 malaria parasite growth – strain 3D7 (AID 2306).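 Further: 0% = DMSO wells and 100% = chloroquine plus artemisinin control wells.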 As to conditions: P. falciparum 3D7 erythrocytic growth, LDH absorbance, 72 h; at 2 µM; hits give high values.
For assay [5], the target named is Calcium-dependent protein kinase 1 (Plasmodium falciparum (isolate 3D7)) (UniProt P62344). Briefly: PfCDPK1 kinase inhibitors, biochemical, TCAMS library (AID 1159585; cut-off not given, nearly all actives have IC50 up to about 0.98 µM;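 further: inhibitors leave more ATP so luminescence rises with inhibition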). The settings on record: recombinant PfCDPK1, Kinase-Glo ATP depletion luminescence.
Calcium-dependent protein kinase 1 (Plasmodium falciparum (isolate 3D7)), sequence (P62344 whole entry, looked up): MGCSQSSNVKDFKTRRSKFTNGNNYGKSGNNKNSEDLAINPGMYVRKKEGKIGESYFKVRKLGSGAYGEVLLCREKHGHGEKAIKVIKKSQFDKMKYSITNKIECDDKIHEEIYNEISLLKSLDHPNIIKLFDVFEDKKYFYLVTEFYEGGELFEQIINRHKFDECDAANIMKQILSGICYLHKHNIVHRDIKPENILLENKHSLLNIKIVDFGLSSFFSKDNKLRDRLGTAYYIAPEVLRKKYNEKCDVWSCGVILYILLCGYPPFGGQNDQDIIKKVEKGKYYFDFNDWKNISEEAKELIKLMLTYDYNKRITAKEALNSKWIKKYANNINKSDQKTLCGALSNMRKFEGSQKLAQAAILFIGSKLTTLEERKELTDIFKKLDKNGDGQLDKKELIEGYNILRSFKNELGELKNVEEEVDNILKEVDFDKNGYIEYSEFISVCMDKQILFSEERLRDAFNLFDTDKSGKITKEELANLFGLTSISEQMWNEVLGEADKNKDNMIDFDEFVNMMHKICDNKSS
The target in assay [6] is Plasmodium falciparum protein kinase 6 (PK6, PF3D7_1337100) (UniProt Q8IDW1). Briefly: PfPK6 kinase inhibitors, biochemical, TCAMS library (AID 1159586). As to conditions: recombinant PfPK6, Kinase-Glo ATP depletion luminescence.
Plasmodium falciparum protein kinase 6 (PK6, PF3D7_1337100), sequence (Q8IDW1 1-305): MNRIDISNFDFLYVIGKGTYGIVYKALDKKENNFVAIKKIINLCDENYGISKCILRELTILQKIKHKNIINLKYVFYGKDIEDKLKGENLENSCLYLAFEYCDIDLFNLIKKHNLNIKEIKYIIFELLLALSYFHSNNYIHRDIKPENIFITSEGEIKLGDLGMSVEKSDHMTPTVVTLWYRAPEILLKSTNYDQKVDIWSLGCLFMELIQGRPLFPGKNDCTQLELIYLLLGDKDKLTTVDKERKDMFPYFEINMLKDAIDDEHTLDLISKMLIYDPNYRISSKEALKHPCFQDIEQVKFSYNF
Assay [7] deals with Protein kinase 7 (PK7), Plasmodium falciparum 3D7 (PF3D7_0213400) (UniProt Q7YTF7). Briefly: inhibition of Plasmodium PK7 catalytic activity – biochemical, TCAMS antimalarial set, Kinase-Glo luminescence (AID 1159587). The settings on record: recombinant PfPK7, Kinase-Glo ATP depletion luminescence.
Protein kinase 7 (PK7), Plasmodium falciparum 3D7 (PF3D7_0213400), sequence (Q7YTF7 1-343): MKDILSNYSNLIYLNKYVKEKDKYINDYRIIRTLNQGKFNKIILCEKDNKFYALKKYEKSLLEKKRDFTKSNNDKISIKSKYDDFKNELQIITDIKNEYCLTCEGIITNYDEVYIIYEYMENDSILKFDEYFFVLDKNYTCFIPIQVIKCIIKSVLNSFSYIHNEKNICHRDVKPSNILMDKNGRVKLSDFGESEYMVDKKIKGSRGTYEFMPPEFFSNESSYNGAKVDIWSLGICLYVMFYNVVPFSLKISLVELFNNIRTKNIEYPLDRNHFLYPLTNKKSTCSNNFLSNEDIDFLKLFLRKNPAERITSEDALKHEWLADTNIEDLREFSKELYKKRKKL
Assay [8] deals with Calcium-dependent protein kinase 4 (Plasmodium falciparum (isolate 3D7)) (UniProt Q8IBS5). Briefly: PfCDPK4 kinase inhibitors, biochemical, TCAMS library (AID 1159588; cut-off not given, nearly all actives have IC50 up to about 0.91 µM). The settings on record: recombinant PfCDPK4, Kinase-Glo ATP depletion luminescence.
Calcium-dependent protein kinase 4 (Plasmodium falciparum (isolate 3D7)), sequence (Q8IBS5 whole entry, looked up): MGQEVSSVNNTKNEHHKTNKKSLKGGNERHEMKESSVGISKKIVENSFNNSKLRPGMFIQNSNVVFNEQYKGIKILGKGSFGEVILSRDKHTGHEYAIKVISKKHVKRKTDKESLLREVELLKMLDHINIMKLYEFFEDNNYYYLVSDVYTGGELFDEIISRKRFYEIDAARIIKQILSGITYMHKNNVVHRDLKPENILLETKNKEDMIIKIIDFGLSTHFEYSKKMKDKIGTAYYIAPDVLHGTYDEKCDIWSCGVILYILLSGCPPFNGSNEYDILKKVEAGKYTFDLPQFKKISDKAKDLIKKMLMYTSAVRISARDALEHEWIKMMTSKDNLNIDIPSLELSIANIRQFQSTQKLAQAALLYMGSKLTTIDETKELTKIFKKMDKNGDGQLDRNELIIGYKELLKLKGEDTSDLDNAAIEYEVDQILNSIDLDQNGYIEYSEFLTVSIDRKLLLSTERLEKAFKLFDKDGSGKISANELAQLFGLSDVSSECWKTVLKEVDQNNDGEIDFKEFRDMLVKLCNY

As to `CCCc1cc(Cc2cnc(N)nc2N)ccc1OCCCCCC(=O)OCC`, the growth inhibition is 1% in assay [1] and 97% (active) in assay [4]. The results for the inhibition in assay [2] and in assay [3] were -11% and 0%, respectively. Moreover, the outcome in assay [5], in assay [6], in assay [7] and in assay [8] was inactive.
As to `CS(=O)(=O)CCNCc1ccc(-c2cc3c(Nc4ccc(OCc5cccc(F)c5)c(Cl)c4)ncnc3s2)[nH]1`, the growth inhibition in assay [1] is 95% (active); in assay [4], 99% (active). In addition, the results for the inhibition in assay [2] and in assay [3] were 5% and 2%, respectively. For the same compound, the outcome in assay [5], in assay [6], in assay [7] and in assay [8] was inactive.
On to `NC(=O)c1ccc(NCC(=O)Nc2cccc(-c3cccc(-c4nc5ccccc5[nH]4)c3)c2)cc1`, for which the growth inhibition in assay [1] is 30%; in assay [4] it was 99% (active). Besides, the inhibition in assay [2] was 9%; in assay [3], -3%. In addition, the outcome in assay [5], in assay [6], in assay [7] and in assay [8] was inactive.
In the case of `COc1ccccc1NC(=O)CSc1nc2cccnc2n1-c1ccccc1OC`, the figures for the growth inhibition in assay [1] and in assay [4] were 91% (active) and 94% (active), respectively. The values for the inhibition in assay [2] and in assay [3] were -4% and -3%, respectively. In addition, the outcome in assay [5], in assay [6], in assay [7] and in assay [8] was inactive.
Turning to `COc1ccccc1-c1[nH]c2ccccc2c1CN1CCC(c2c(C)cccc2C)CC1`, the growth inhibition in assay [1] was 13%; in assay [4] it was 96% (active). For the same compound, the inhibition in assay [2] is 49%; in assay [3] it was 3%. Moreover, the result in assay [5], in assay [6], in assay [7] and in assay [8] was inactive.
Regarding `O=C(CSc1nc(-c2ccccc2Cl)ns1)Nc1cccc(Cl)c1`, the figures for the growth inhibition in assay [1] and in assay [4] were 89% (active) and 96% (active), respectively. For the same compound, the figures for the inhibition in assay [2] and in assay [3] were -8% and -4%, respectively. Besides, the result in assay [5], in assay [6], in assay [7] and in assay [8] was inactive.
`COc1cc2nc(N3CCC(CNC(=O)c4ccc(-c5ccccc5)cc4)CC3)nc(N)c2cc1OC`: the growth inhibition in assay [1] was 92% (active); in assay [4] it was 93% (active). The figures for the inhibition in assay [2] and in assay [3] were 11% and -1%, respectively. The outcome in assay [5], in assay [6], in assay [7] and in assay [8] was inactive.
With `O=C1NC(C(=O)Nc2ccccc2)C(c2ccccc2)S1` (stereo not given), the growth inhibition in assay [1] is 99% (active); in assay [4], 95% (active). In addition, the inhibition is -4% in assay [2] and -1% in assay [3]. Moreover, the result in assay [5], in assay [6], in assay [7] and in assay [8] was inactive.
In the case of `O=C(NCCCN1CCOCC1)c1csc(Nc2ccc(Cl)c(Cl)c2)n1`, the growth inhibition was 23% in assay [1] and 92% (active) in assay [4]. For the same compound, the inhibition is 5% in assay [2] and 2% in assay [3]. Besides, the outcome in assay [5], in assay [6], in assay [7] and in assay [8] was inactive.
With `O=C(NCC1CCC(C(=O)NCc2cccc(C(F)(F)F)c2)CC1)c1ccc(O)c(-c2ccc(Cl)c(Cl)c2)c1` (stereo not given), the growth inhibition is 41% in assay [1] and 98% (active) in assay [4]. For the same compound, the inhibition was 5% in assay [2] and 0% in assay [3]. The result in assay [5], in assay [6], in assay [7] and in assay [8] was inactive.
Take `COc1ccc(CNC2Cc3ccccc3C2)cc1-c1cccc(S(=O)(=O)NCCN2CCCC2)c1`: the figures for the growth inhibition in assay [1] and in assay [4] were 61% (active) and 98% (active), respectively. The inhibition in assay [2] was 48%; in assay [3], -3%. Besides, the result in assay [5], in assay [6], in assay [7] and in assay [8] was inactive.
`CC1(C)CCC(C)(C)c2c1ccc(C1CCN(CCCCNC(=O)c3ccc(-c4ccc(C#N)cc4)cc3)CC1)c2OCC(N)=O`: the growth inhibition is 100% (active) in assay [1] and 102% (active) in assay [4]. For the same compound, the inhibition in assay [2] is 99% (active); in assay [3], -3%. Further, the result in assay [5], in assay [6], in assay [7] and in assay [8] was inactive.
For the compound `CC(C)(C)c1ccc(CNC(=O)c2ccc(-c3nc4ccc(C(C)(C)C)cc4[nH]3)cc2)cc1`, the growth inhibition in assay [1] is 49%; in assay [4], 96% (active). Moreover, the inhibition in assay [2] was 21%; in assay [3], 3%. In addition, the outcome in assay [5], in assay [6], in assay [7] and in assay [8] was inactive.
On to `Cc1cccc(CN2CCN(c3ncc(C(=O)NC4CC4)cc3Cl)CC2)c1`, for which the figures for the growth inhibition in assay [1] and in assay [4] were 73% (active) and 84% (active), respectively. In addition, the inhibition in assay [2] was 2%; in assay [3], -4%. Also, the result in assay [5], in assay [6], in assay [7] and in assay [8] was inactive.
For `CC1CCCN(S(=O)(=O)c2ccc(NC(=O)c3cc(-c4ccccc4O)n[nH]3)cc2)C1` (stereo not given), the values for the growth inhibition in assay [1] and in assay [4] were 49% and 93% (active), respectively. Besides, the inhibition in assay [2] is 12%; in assay [3], 3%. In addition, the result in assay [5], in assay [6], in assay [7] and in assay [8] was inactive.
For `Cc1cccc2[nH]c(-c3ccc(-c4ccc(CN5CCCCC5)cc4)s3)nc12`, the growth inhibition is 87% (active) in assay [1] and 99% (active) in assay [4]. The inhibition in assay [2] was 16%; in assay [3], -2%. Moreover, the outcome in assay [5], in assay [6], in assay [7] and in assay [8] was inactive.
In the case of `O=C(Nc1ccccc1)c1cnc[nH]1`, the growth inhibition in assay [1] was -1%; in assay [4] it was 92% (active). The inhibition in assay [2] was -7%; in assay [3] it was 1%. Moreover, the result in assay [5], in assay [6], in assay [7] and in assay [8] was inactive.
As for `CNCc1ccc2nc(-c3coc(Cc4cc(Cl)ccc4OCC(C)C)n3)[nH]c2c1`, the growth inhibition in assay [1] is 95% (active); in assay [4] it was 101% (active). Also, the values for the inhibition in assay [2] and in assay [3] were 34% and 2%, respectively. Moreover, the result in assay [5], in assay [6], in assay [7] and in assay [8] was inactive.
For the compound `CN(C)C(=O)c1ccc(CN(Cc2ccc3c(c2)OCCO3)Cc2ccc3c(c2)OCO3)cc1`, the growth inhibition in assay [1] was 95% (active); in assay [4], 89% (active). The inhibition in assay [2] was -10%; in assay [3] it was 3%. The result in assay [5], in assay [6], in assay [7] and in assay [8] was inactive.
In the case of `COc1cc2c(OC)cccc2cc1CNCCCCCCNCc1cc2cccc(OC)c2cc1OC`, the growth inhibition in assay [1] is 7%; in assay [4] it was 95% (active). Moreover, the inhibition was 59% (active) in assay [2] and 1% in assay [3]. Besides, the result in assay [5], in assay [6], in assay [7] and in assay [8] was inactive.
